Values joined by “and” are separate entries in the source; they are usually repeats but may differ in a detail not shown here. Equal entries are not always repeated. Results filed as inconclusive are left out. Active and inactive are the calls of the source. Calls follow the shape of the dose curve; as a rule, active = well fitted curve in the direction sought with a large enough effect; inconclusive = small, poorly fitted or top-dose-only effect, or another doubt; inactive = no such curve, though single readings can be large; an effect the other way counts as inactive or inconclusive.
How the values were obtained:
[1] = qHTS of pediatric cancer cell lines to identify multiple opportunities for drug repurposing: Primary screen for U-2 OS cells (AID 1347096); also: nearly all actives have a fitted effect of over 50% in size; also: potency is read from the fitted curve at half-maximal effect
How it was run: (§1)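 Cells (500-1,000/well) rested 5 h, then received compounds for 48 h; metabolically active cells were measured by CellTiter-Glo luminescence. Final concentrations spanned up to 46 µM (MIPE, 11-point) or 0.59 nM-46 µM (NPC, 8-point) in primary screens, 11-point in follow-ups.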

[2] = qHTS of pediatric cancer cell lines to identify multiple opportunities for drug repurposing: Primary screen for Saos-2 cells (AID 1347097); also: nearly all actives have a fitted effect of over 40% in size; also: potency is read from the fitted curve at half-maximal effect
How it was run: (§2)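 Viability was measured as metabolically active cells after 48 hours of treatment, read by CellTiter-Glo luminescence. Compounds were tested at multiple final concentrations, giving concentration-response curves.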

[3] = qHTS of pediatric cancer cell lines to identify multiple opportunities for drug repurposing: Primary screen for SK-N-SH cells (AID 1347098); also: nearly all actives have a fitted effect of over 65% in size; also: potency is read from the fitted curve at half-maximal effect
How it was run: as §1

[4] = qHTS of pediatric cancer cell lines to identify multiple opportunities for drug repurposing: Primary screen for NB1643 cells (AID 1347099); also: nearly all actives have a fitted effect of over 50% in size; also: potency is read from the fitted curve at half-maximal effect
How it was run: as §2

[5] = qHTS of pediatric cancer cell lines to identify multiple opportunities for drug repurposing: Primary screen for LAN-5 cells (AID 1347100); also: potency is read from the fitted curve at half-maximal effect
How it was run: as §1

[6] = qHTS of pediatric cancer cell lines to identify multiple opportunities for drug repurposing: Primary screen for BT-12 cells (AID 1347101); also: nearly all actives have a fitted effect of over 25% in size; also: potency is read from the fitted curve at half-maximal effect
How it was run: as §1

[7] = qHTS of pediatric cancer cell lines to identify multiple opportunities for drug repurposing: Primary screen for RD cells (AID 1347104); also: nearly all actives have a fitted effect of over 55% in size; also: potency is read from the fitted curve at half-maximal effect
How it was run: as §2

[8] = qHTS of pediatric cancer cell lines to identify multiple opportunities for drug repurposing: Primary screen for Rh30 cells (AID 1347107); also: series mostly up to about 46 µM; nearly all actives have a fitted effect of over 75% in size
How it was run: as §1

[9] = qHTS of pediatric cancer cell lines to identify multiple opportunities for drug repurposing: Primary screen for BT-37 cells (AID 1347094); also: potency is read from the fitted curve at half-maximal effect
How it was run: as §2

[10] = qHTS of pediatric cancer cell lines to identify multiple opportunities for drug repurposing: Primary screen for OHS-50 cells (AID 1347103); also: nearly all actives have a fitted effect of over 40% in size; also: potency is read from the fitted curve at half-maximal effect
How it was run: as §1

[11] = qHTS of pediatric cancer cell lines to identify multiple opportunities for drug repurposing: Primary screen for MG 63 (6-TG R) cells (AID 1347105); also: nearly all actives have a fitted effect of over 50% in size; also: potency is read from the fitted curve at half-maximal effect
How it was run: as §2

[12] = qHTS of pediatric cancer cell lines to identify multiple opportunities for drug repurposing: Primary screen for control Hh wild type fibroblast cells (AID 1347106);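 also: series mostly up to about 46 µM; a drop in luminescence marks cytotoxicity and a rise apparent proliferation; nearly all actives have a fitted effect of over 55% in size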
How it was run: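 Viability after 48 h compound treatment at 37C, 500-1,000 cells/well, read as ATP luminescence with CellTiter-Glo. Primary screens used 11-point (MIPE, 0.78 nM-46 µM) or 8-point (NPC, 0.59 nM-46 µM) final concentrations; follow-up screens used 11-point dilutions.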

[13] = qHTS of pediatric cancer cell lines to identify multiple opportunities for drug repurposing: Primary screen for Rh41 cells (AID 1347108);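 also: series mostly up to about 46 µM; luminescence drop marks cytotoxic hits; nearly all actives have a fitted effect of over 70% in size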
How it was run: as §2

[14] = qHTS of pediatric cancer cell lines to identify multiple opportunities for drug repurposing: Primary screen for Rh18 cells (AID 1347102); also: nearly all actives have a fitted effect of over 65% in size
How it was run: as §1

[15] = qHTS of pediatric cancer cell lines to identify multiple opportunities for drug repurposing: Primary screen for NB-EBc1 cells (AID 1347095); also: potency is read from the fitted curve at half-maximal effect
How it was run: as §2

Measured: Potency

c1ccc2c(c1)OCC(C1=NCCN1)O2 (centres undefined)
active: [2] 23.7 µM | [3] 13.7 µM | [4] 23.7 µM | [5] 26.6 µM | [6] 19.5 µM | [7] 21.1 µM
inactive: [1] | [8]

CO[C@]12CC[C@@]3(C[C@@H]1[C@](C)(O)C(C)(C)C)[C@@H]1Cc4ccc(O)c5c4[C@@]3(CCN1CC1CC1)[C@H]2O5
active: [9] 39.6 µM | [1] 38.2 µM | [2] 30.3 µM | [10] 25 µM | [11] 30.3 µM

CCCN1CCC[C@@H]2Cc3[nH]ncc3C[C@H]21
not listed: [2] | [3] | [14] | [15]
inactive: all other assays above

CCC(=O)C(CC(C)N(C)C)(c1ccccc1)c1ccccc1 (centres undefined)
active: [10] 22.5 µM
inactive: [1] | [4] | [5] | [14] | [12] | [8]

Oc1ccccc1-c1ccccc1
not listed: [2] | [14] | [15]
inactive: all other assays above

N#CC(C#N)=Cc1ccc(O)c(O)c1
not listed: [3] | [5] | [6] | [9] | [10] | [15]
inactive: all other assays above

N[C@@H]1C[C@H]1c1ccccc1
not listed: [2] | [15]
inactive: all other assays above

CC(C)=CCOc1c2occc2cc2ccc(=O)oc12
not listed: [2] | [3] | [6] | [10] | [15]
inactive: all other assays above

COC1(CS(=O)c2ccccc2)CCN(CCc2c[nH]c3ccc(F)cc23)CC1 (centres undefined)
not listed: [3] | [9] | [10] | [13] | [14]
inactive: all other assays above

CC(C)(C)CC(C)(C)c1ccc(O)cc1
active: [15] 30.6 µM | [2] 30.6 µM and 21.1 µM | [3] 25 µM | [10] 25.2 µM and 15.5 µM
inactive: [4] | [7] | [12] | [8] | [13]

Source: PubChem BioAssay (NCATS)
